PubChem BioAssay AID1159580 (chemical genetic matrix, 2015)
Several values for one entry are separate records, joined by “and”; a condition that tells them apart may be missing. Equal values may be shown once. Screen size: about 5,500 compounds; about 2,000 (36%) were called active. About 18% were inconclusive and are not listed. Rule as the data show it: active = normalized growth mostly below about 0.91 (no sharp cut-off); inconclusive = no clear call, values can overlap the other calls; inactive = mostly above about 0.92. The list shows a part of the results.

Experiment: chemical genetic growth profiling, strain panel (AID 1159580);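 also: tested at 20 µM; growth read once vehicle control cultures reached saturation at 30 °C; 1 = growth at the plate median or of vehicle wells; lower values mean less growth of the strain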
Details: S. cerevisiae deletion strains, growth OD

Measured: normalized growth

C=C[C@@](C)(O)CCC1C(=C)C[C@H](OC(C)=O)C2C(C)(C)CCCC12C (stereo partly specified)
active: locus YDR392W, strain spt3, active compounds read low 0.562
inactive: locus YAL013W, strain DEP1, active compounds read low 1.01 | locus YAL021C, strain ccr4, active compounds read low 1.03 | locus YAL026C, strain drs2, active compounds read low 1.03 | locus YAL030W, strain snc1, active compounds read low 1.04 | locus YBL061C, strain skt5, active compounds read low 1.03 | locus YBR009C, strain hhf1, active compounds read low 1 | locus YBR021W, strain FUR4, active compounds read low 0.963 | locus YBR023C, strain chs3, active compounds read low 1.02 | locus YBR171W, strain sec66, active compounds read low 1.01 | locus YBR229C, strain ROT2, active compounds read low 0.972 | locus YBR231C, strain swc5, active compounds read low 1.05 | locus YBR279W, strain paf1, active compounds read low 1.02 | locus YCL011C, strain gbp2, active compounds read low 1.01 | locus YCL016C, strain dcc1, active compounds read low 1.01 | locus YCL029C, strain bik1, active compounds read low 0.981 | locus YCL061C, strain MRC1, active compounds read low 1.01 | locus YCL069W, strain vba3, active compounds read low 1.03 | locus YCR088W, strain abp1, active compounds read low 1.04 | locus YDL005C, strain med2, active compounds read low 1.04 | locus YDL035C, strain GPR1, active compounds read low 0.961 | locus YDL040C, strain nat1, active compounds read low 1.03 | locus YDL074C, strain BRE1, active compounds read low 0.956 | locus YDL101C, strain DUN1, active compounds read low 1.01 | locus YDL185W, strain tfp1, active compounds read low 0.952 | locus YDL192W, strain arf1, active compounds read low 0.976 | locus YDR001C, strain nth1, active compounds read low 1.03 | locus YDR069C, strain doa4, active compounds read low 1.07 | locus YDR101C, strain arx1, active compounds read low 0.977 | locus YDR137W, strain rgp1, active compounds read low 0.99 | locus YDR150W, strain NUM1, active compounds read low 1.07 | locus YDR159W, strain sac3, active compounds read low 1.02 | locus YDR162C, strain NBP2, active compounds read low 0.965 | locus YDR195W, strain ref2 1.06 | locus YDR297W, strain sur2, active compounds read low 1.05 | locus YDR318W, strain mcm21, active compounds read low 1.01 | locus YDR334W, strain swr1, active compounds read low 1.04 | locus YDR335W, strain msn5, active compounds read low 1.03 | locus YDR388W, active compounds read low 1 | locus YDR502C, strain sam2, active compounds read low 1.03 | locus YEL003W, strain gim4, active compounds read low 1.02 | locus YEL037C, strain rad23, active compounds read low 1.02 | locus YEL061C, strain CIN8 (second series), active compounds read low 1.03 | locus YER015W, strain faa2, active compounds read low 1.02 | locus YER016W, strain bim1, active compounds read low 1.03 | locus YER110C, active compounds read low 0.978 | locus YER111C, strain swi4, active compounds read low 1.02 | locus YER155C, strain BEM2 (second series), active compounds read low 0.989 | locus YER155C, strain BEM2, active compounds read low 0.999 | locus YER167W, strain BCK2, active compounds read low 1.01 | locus YFR010W, strain ubp6, active compounds read low 1.05 | locus YGL078C, strain dbp3, active compounds read low 1.03 | locus YGL086W, strain mad1, active compounds read low 1.02 | locus YGL167C, strain pmr1, active compounds read low 1.01 | locus YGL173C, strain kem1, active compounds read low 1.04 | locus YGL227W, strain vid30, active compounds read low 1.03 | locus YGL240W, strain doc1, active compounds read low 1.01 | locus YGL248W, strain PDE1, active compounds read low 1.02 | locus YGL253W, strain hxk2, active compounds read low 1.03 | locus YGR135W, strain pre9, active compounds read low 1.08 | locus YGR252W, strain gcn5, active compounds read low 1.09 | locus YHR013C, strain ard1, active compounds read low 1.02 | locus YHR027C, strain rpn1, active compounds read low 1.04 | locus YHR030C, strain SLT2, active compounds read low 0.929 | locus YHR079C, strain IRE1 (second series), active compounds read low 0.982 | locus YHR079C, strain IRE1, active compounds read low 0.961 | locus YHR094C, strain hxt1, active compounds read low 0.985 | locus YHR129C, strain ARP1, active compounds read low 1 | locus YHR142W, strain chs7, active compounds read low 1 | locus YHR200W, strain rpn10, active compounds read low 1.01 | locus YIL066C, strain RNR3, active compounds read low 0.965 | locus YIL073C, strain SPO22, active compounds read low 0.984 | locus YIL125W, strain kgd1, active compounds read low 0.976 | locus YIR030C, strain dcg1, active compounds read low 0.995 | locus YJL092W, strain hpr5, active compounds read low 1.03 | locus YJL095W, strain BCK1 (second series), active compounds read low 1.03 | locus YJL095W, strain BCK1, active compounds read low 1.06 and 0.951 | locus YJL115W, strain asf1, active compounds read low 1.03 | locus YJL129C, strain trk1, active compounds read low 0.995 | locus YJL134W, strain LCB3, active compounds read low 1 | locus YJL154C, strain vps35, active compounds read low 1.03 | locus YJL164C, strain tpk1, active compounds read low 0.988 | locus YJL166W, strain qcr8, active compounds read low 0.982 | locus YJL168C, strain set2, active compounds read low 1 | locus YJL187C, strain SWE1 (second series), active compounds read low 1.03 | locus YJL187C, strain SWE1, active compounds read low 1.02 | locus YJR066W, strain TOR1, active compounds read low 0.931 | locus YJR075W, strain HOC1, active compounds read low 1.03 | locus YKL009W, strain mrt4, active compounds read low 0.956 | locus YKL068W, active compounds read low 0.975 | locus YKL085W, strain MDH1 (second series), active compounds read low 0.977 | locus YKL085W, strain MDH1, active compounds read low 0.977 | locus YKL160W, strain elf1, active compounds read low 0.995 | locus YKR001C, strain vps1, active compounds read low 0.993 | locus YKR026C, strain gcn3, active compounds read low 1.03 | locus YKR091W, strain srl3, active compounds read low 1.03 | locus YLL001W, strain dnm1, active compounds read low 0.988 | locus YLL026W, active compounds read low 1.03 | locus YLL041C, strain sdh2, active compounds read low 1.02 | locus YLR027C, strain aat2, active compounds read low 0.992 | locus YLR039C, strain RIC1, active compounds read low 1.05 | locus YLR058C, strain SHM2, active compounds read low 1 | locus YLR102C, strain apc9, active compounds read low 0.995 | locus YLR113W, strain HOG1, active compounds read low 0.902 | locus YLR221C, strain rsa3, active compounds read low 1.03 | locus YLR258W, strain gsy2, active compounds read low 1.03 | locus YLR262C, strain YPT6 (second series), active compounds read low 0.978 | locus YLR268W, strain sec22, active compounds read low 0.975 | locus YLR320W, strain mms22, active compounds read low 1.03 | locus YLR330W, strain CHS5, active compounds read low 1 | locus YLR342W, strain FKS1 (second series), active compounds read low 1.04 | locus YLR342W, strain FKS1, active compounds read low 1.03 | locus YLR357W, strain rsc2, active compounds read low 1.01 | locus YLR370C, strain arc18, active compounds read low 1.02 | locus YLR371W, strain rom2, active compounds read low 1.02 | locus YLR384C, strain iki3, active compounds read low 1.03 | locus YLR418C, strain cdc73, active compounds read low 0.98 | locus YML016C, strain PPZ1, active compounds read low 0.999 | locus YML032C, strain rad52, active compounds read low 0.976 | locus YML120C, strain ndi1, active compounds read low 0.984 | locus YML124C, strain tub3, active compounds read low 1 | locus YMR058W, strain fet3, active compounds read low 1.04 | locus YMR078C, strain ctf18, active compounds read low 0.987 | locus YMR125W, strain sto1, active compounds read low 1.05 | locus YMR129W, active compounds read low 1.02 | locus YMR205C, strain PFK2, active compounds read low 0.958 | locus YMR223W, strain ubp8, active compounds read low 0.986 | locus YMR231W, strain pep5, active compounds read low 1.04 | locus YMR307W, strain GAS1, active compounds read low 0.912 | locus YNL067W, strain RPL9B, active compounds read low 1.04 | locus YNL071W, strain lat1, active compounds read low 0.928 | locus YNL153C, strain GIM3, active compounds read low 1.02 | locus YNL183C, strain NPR1, active compounds read low 0.918 | locus YNL209W, strain ssb2, active compounds read low 1.03 | locus YNL233W, strain BNI4, active compounds read low 1.02 | locus YNL248C, strain rpa49, active compounds read low 1.03 | locus YNL250W, strain rad50, active compounds read low 0.989 | locus YNL271C, strain bni1, active compounds read low 1 | locus YNL298W, strain CLA4, active compounds read low 1 | locus YNL307C, strain MCK1, active compounds read low 0.996 | locus YNL322C, strain KRE1 (second series), active compounds read low 0.984 | locus YNR049C, strain mso1, active compounds read low 1.03 | locus YNR052C, strain pop2, active compounds read low 1.02 | locus YOL006C, strain TOP1, active compounds read low 1.02 | locus YOL012C, strain htz1 1.3 | locus YOL147C, strain pex11, active compounds read low 1 | locus YOR001W, strain rrp6, active compounds read low 1.02 | locus YOR061W, strain CKA2, active compounds read low 0.971 | locus YOR069W, strain VPS5, active compounds read low 1.01 | locus YOR070C, strain gyp1, active compounds read low 1 | locus YOR080W, strain dia2, active compounds read low 1.04 | locus YOR083W, strain WHI5, active compounds read low 0.976 | locus YOR106W, strain vam3, active compounds read low 0.986 | locus YOR136W, strain idh2, active compounds read low 1.01 | locus YOR144C, strain elg1, active compounds read low 0.995 | locus YOR184W, strain ser1, active compounds read low 0.928 | locus YOR231W, strain MKK1, active compounds read low 0.917 | locus YOR265W, strain rbl2, active compounds read low 1.04 | locus YOR270C, strain vph1, active compounds read low 0.963 | locus YOR290C, strain snf2, active compounds read low 0.946 | locus YOR316C, strain cot1, active compounds read low 0.997 | locus YPL051W, strain arl3, active compounds read low 0.996 | locus YPL078C, strain atp4, active compounds read low 0.976 | locus YPL106C, strain sse1, active compounds read low 1.01 | locus YPL240C, strain hsp82, active compounds read low 1.02 | locus YPL256C, strain CLN2, active compounds read low 0.95 | locus YPR119W, strain clb2, active compounds read low 1 | locus YPR141C, strain kar3, active compounds read low 0.993 | locus YPR163C, strain tif3, active compounds read low 1.01 | locus YPR167C, strain met16, active compounds read low 0.996 | strain wtn01, active compounds read low 0.958
